# High-throughput results (PubChem)
# Shown are actives, neighbours in structure and some others; about 28% of the full set was active somewhere.
# CYP2C9 inhib: blockers of cytochrome P450 2C9 activity – biochemical, luminescence, ADME assay, primary screen. inhibition, % at 5 µM. CYP2C9 Supersomes, luciferin-H conversion. P11712. AID 777, 2007. 96,000 compounds, 20% hits;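 active = blocking of liver enzyme CYP2C9 beyond about 50% at 5 µM, limit read from the data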
# Target sequence (P11712 whole entry, looked up): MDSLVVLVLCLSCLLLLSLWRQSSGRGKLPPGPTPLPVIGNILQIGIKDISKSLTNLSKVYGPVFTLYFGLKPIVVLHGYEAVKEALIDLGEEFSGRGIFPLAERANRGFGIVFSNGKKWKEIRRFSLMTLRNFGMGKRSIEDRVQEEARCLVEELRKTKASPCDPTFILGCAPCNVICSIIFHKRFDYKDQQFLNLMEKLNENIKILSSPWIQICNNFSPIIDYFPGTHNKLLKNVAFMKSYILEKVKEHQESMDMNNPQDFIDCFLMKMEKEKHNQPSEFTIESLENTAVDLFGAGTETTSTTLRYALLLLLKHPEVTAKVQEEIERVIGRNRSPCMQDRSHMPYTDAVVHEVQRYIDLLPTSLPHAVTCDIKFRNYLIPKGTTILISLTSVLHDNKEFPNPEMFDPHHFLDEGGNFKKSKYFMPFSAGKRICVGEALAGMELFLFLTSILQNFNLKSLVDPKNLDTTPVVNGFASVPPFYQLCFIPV
# CYP2C19 activ: human CYP2C19 activators, primary screen, biochemical, luminescence | recombinant CYP2C19, luciferin-H EGE luminescence; active compounds read high; 0 = fully inhibited enzyme, 1 = untreated enzyme | 96,000 tested, under 10 active | activation factor at 5 µM | AID 1025, 2008 | Cytochrome P450 2C19 (Homo sapiens), P33261;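 active = activation factor of at least 2 at 5 µM in the primary screen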;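 also: 0 = wells with 2.5 mM tranylcypromine and 1 = vehicle-only wells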
# CYP2C9 activ: human CYP2C9 activators, primary screen, biochemical, luminescence. Cytochrome P450 2C9 (Homo sapiens), P11712. recombinant CYP2C9, luciferin-H conversion; active compounds read high; factor 1 = untreated enzyme, 0 = blocked. activation factor at 5 µM. 96,000 compounds, 1.4% hits;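 active = activation factor of 2 or more for CYP2C9 at a 5 µM dose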;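 also: 0 = sulfaphenazole-blocked wells and 1 = vehicle-only wells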
# D1 allo mod: D1 CRE-luciferase signal change, two-sided – cell-based, HEK293 D1, dopamine EC30, D1 allosteric modulator project, primary screen; D(1A) dopamine receptor (Homo sapiens), P21728; dopamine EC30 potentiation; actives deviate in either direction; B-score at 10 µM; 58,000 compounds, 5.9% hits; AID 641, 2007;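 active = luminescence count or its row- and column-corrected plate score outside the 99.7% band of the plate's sample wells, on either side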
# DAT uptake mod: changed hDAT dopamine uptake under cocaine IC80, either direction, primary screen, cocaine antagonist project, cell-based, LLC-PK1 hDAT, [14C]-dopamine uptake, MLSMR; B-score at 10 µM; LLC-PK1 hDAT cells, [14C]-dopamine uptake with cocaine IC80; actives deviate in either direction; 110,000 compounds, 1.3% hits; Sodium-dependent dopamine transporter (Homo sapiens), Q01959;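 active = Z score or B-score, a plate-position-corrected score, falls beyond the plate's 99.7% confidence bounds, in either direction; inactive = both scores lie inside the 99.7% bounds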;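 also: scored against the spread of the other compound wells on the same plate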
# CYP2C19 inhib: blockers of cytochrome P450 2C19 activity – biochemical, luminescence, ADME assay, primary screen; 96,000 compounds, 21% hits; P33261; AID 778, 2007; CYP2C19 Supersomes, luciferin-H EGE luminescence, 30 min; inhibition, % at 5 µM;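 active = CYP2C19 inhibition above a set limit at 5 µM in the primary screen, cut at about 50% in these data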;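 also: plate controls were negative control wells for no effect and 2.5 mM tranylcypromine positive control for full effect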
# An asterisk follows results filed as active; · = no result given; ! = not active in a repeat.
SMILES,CYP2C9 inhib,CYP2C19 activ,CYP2C9 activ,D1 allo mod,DAT uptake mod,CYP2C19 inhib
O=[N+]([O-])c1ccc(Sc2nccn2Cc2ccccc2)c([N+](=O)[O-])c1,35.4,0.5,0.6,·,-2.38,50.7*
CC1CC(C)CN(C(=O)c2ccc3c(=O)n(Cc4ccc5c(c4)OCO5)c(=S)[nH]c3c2)C1 (stereo not drawn),49.0,0.5,0.5,·,0.466,48.3
C/C=C/c1ccc(OCCSc2nc(C)cc(=O)[nH]2)c(OC)c1,52.9*,0.8,0.5,-0.698,-0.0726,16.3
O=S1(=O)N=C(N2CCN(Cc3ccc4c(c3)OCO4)CC2)c2ccccc21,1.2,0.9,1,-0.314,-0.139,7.9
CCOC(=O)c1cccc(N2C(=O)c3ccccc3S2(=O)=O)c1,68.4*,0.4,0.3,1.13,·,56.4*
COC(=O)CSc1nnc(CNC(=O)c2cccs2)n1-c1cc(OC)ccc1OC,-5.5,1.1,1.1,0.239,-0.284,-5.6
O=C(c1ccc(CN2CCOCC2)cc1)N1CCC(Cc2ccccc2)CC1,70.6*,0.3,0.3,-3.29*,2.05,66.0*
CN(C)C(=O)c1ccc(COc2ccccc2Br)o1,26.4,0.2,0.7,-0.034,-0.0457,83.0*
CN(Cc1c(O)ccc2c1oc(=O)c1ccccc12)C1CCCCC1,26.5,0.5,0.7,-2.41,-0.796,50.2*
CC1CCN(c2oc(Cc3cccc4ccccc34)nc2C#N)CC1,76.3*,0.1,0.2,-0.593,0.0745,93.2*
COc1ccc(N2CCN(C(=O)c3ccc(Oc4ccc(C(F)(F)F)cn4)cc3)CC2)cc1,12.0,0.8,0.9,·,-0.277,19.1
C=CCn1c(=O)c2ccccc2n2c(SC(C)C(=O)Nc3nc(-c4ccccc4)cs3)nnc12 (stereo not drawn),·,·,·,-2.14,0.126,·
COc1ccc(Cl)cc1NC(=O)N(C)Cc1c(C)nn(C)c1C,-142.9,0.1,2.4*,0.0503,-2.36,85.8*
CN(Cc1ccccc1)Cc1nc2c(c(=O)n(C)c(=O)n2C)n1Cc1ccc(F)cc1,72.4*,0.7,0.3,-0.137,-0.317,26.3
O=C(NC1CCCCC1)C(c1ccc2ncccc2c1)N(Cc1ccccc1)C(=O)c1ccc2c(c1)OCCO2 (stereo not drawn),66.9*,0.2,0.3,·,1.09,80.3*
COCCn1c(SCC(=O)Nc2ccc3c(c2)OCCO3)nnc1-c1c[nH]c2ccccc12,58.4*,0.7,0.4,·,-0.00585,32.0
O=C1C=C(Nc2cccc(O)c2)CC(c2ccco2)C1 (stereo not drawn),·,·,·,·,1.09,·
O=C(OCC(=O)c1ccccc1Br)c1ccccn1,-4.7,1,1,-0.00462,-0.207,0.0
CCn1c(SCc2ccc(C(=O)OC)o2)nnc1-c1c[nH]c2ccccc12,82.7*,0,0.2,-1.06,0.63,98.4*
O=C(NCCCN1CCCC1=O)c1cccc(C(F)(F)F)c1,77.1*,0.6,0.2,-0.875,0.374,44.6
COc1cccc(C(=O)/C=C/Nc2ccc(S(=O)(=O)Nc3cccc(C(C)=O)c3)cc2)c1,77.7*,0.7,0.2,·,0.531,34.1
Cc1ccc(C)c(N2CCN(S(=O)(=O)c3ccc4c(c3)CCC(=O)N4)CC2)c1,78.5*,0.7,0.2,0.161,-0.308,35.0
COC(=O)c1ccc(OCCN2C3=NCCN3c3ccccc32)cc1,-3.4,0.8,1,·,1.22,18.5
Cc1ccc(N(CC2=NCCN2)c2cccc(O)c2)cc1,·,·,·,-2.29*!,-0.198,·
CCOC(=O)N1CCC(N2Cc3cccc(C(=O)N4CC(C)CC(C)C4)c3C2=O)CC1 (stereo not drawn),·,·,·,-1.25,·,·
CC(C)(C)NC(=O)C1Cc2ccccc2CN1C(=O)Nc1cccc(Cl)c1 (stereo not drawn),30.8,0.6,0.7,·,-0.483,40.7
CCO[C@H]1OC(C(N)=O)=C[C@@H](C2CCCCC2)[C@@H]1CCCO,·,·,·,·,-0.344,·
O=C(O)C1=C[C@H](c2ccccc2)C[C@H](OCCCCO)O1,·,·,·,·,0.00635,·
O=C(C1CC1)N1CCc2cc(Br)cc(S(=O)(=O)NCCN3CCOCC3)c21,22.5,0.9,0.8,·,0.186,8.0
